Measurements as given in PubChem BioAssay (EPA / NIEHS).
Calls of active or inactive are those of the source. Rule for the calls: active = hit-call score of the fitted dose curve at least 0.9, where 1 is the maximum; inactive = score below 0.9.

Assays:
[1] = target: Transcription factor E2F1 (Homo sapiens) (UniProt Q01094); assay: ATG_E2F_CIS: Attagene CIS-FACTORIAL HepG2 Assay for human E2F Transcription Factor 1 (AID 2282935); conditions: HepG2 Attagene cis-reporter, E2F reporter RNA transcripts; actives raise or lower the signal
Transcription factor E2F1 (Homo sapiens), sequence (Q01094 whole entry, looked up): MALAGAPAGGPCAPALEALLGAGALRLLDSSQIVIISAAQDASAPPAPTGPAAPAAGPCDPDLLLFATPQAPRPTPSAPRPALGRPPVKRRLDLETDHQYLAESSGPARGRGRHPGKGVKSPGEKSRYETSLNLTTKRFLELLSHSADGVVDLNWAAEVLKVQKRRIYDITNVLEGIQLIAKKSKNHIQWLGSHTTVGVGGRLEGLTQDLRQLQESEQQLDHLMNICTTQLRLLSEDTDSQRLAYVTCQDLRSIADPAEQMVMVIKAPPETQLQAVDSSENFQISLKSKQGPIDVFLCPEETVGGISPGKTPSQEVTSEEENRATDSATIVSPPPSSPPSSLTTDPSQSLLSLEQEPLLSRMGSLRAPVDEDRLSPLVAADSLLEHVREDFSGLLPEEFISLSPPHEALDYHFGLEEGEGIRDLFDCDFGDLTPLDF
Summary of the method: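 In this cis-factorial format, endogenous factor activity drives transfected reporters in HepG2; transcripts collected at 24 h are quantified by fluorescence after RT-PCR and capillary separation.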

[2] = ATG_E_Box_CIS: Attagene CIS-FACTORIAL HepG2 Assay for human Enhancer Box (E-box) (AID 2282936); conditions: HepG2 E-box cis-reporter transcription, actives raise or lower the signal
Summary of the method: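 Measured 24 h post-dosing in HepG2 cells transfected with multiple cis-regulated reporter units, signal being reporter mRNA induction detected by fluorescent RT-PCR with capillary electrophoresis; gain or loss fitted against DMSO.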

[3] = ATG_EGR_CIS: Attagene CIS-FACTORIAL HepG2 Assay for human Early Growth Response 1 (EGR1) (AID 2282938); conditions: HepG2 Attagene CIS-FACTORIAL EGR reporter mRNA; actives raise or lower the signal
Summary of the method: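 After a 24 h treatment of transiently transfected HepG2 cells, total RNA was reverse-transcribed and reporter sequences PCR-amplified, labelled and run on capillary electrophoresis. Reporters sit under cis-regulatory promoters sensing endogenous factors.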

[4] = ATG_M_19_CIS: Attagene CIS-FACTORIAL HepG2 Assay for M19 Transcription Factor (Internal Marker) (AID 2282939); conditions: HepG2 Attagene CIS-FACTORIAL M19 internal marker reporter; actives raise or lower the signal
Summary of the method: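 Internal marker readout, fitted in both directions against DMSO, from HepG2 cells carrying transfected cis-element reporter constructs; RT-PCR and capillary electrophoresis of reporter mRNA after 24 h exposure.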

[5] = ATG_ERE_CIS: Attagene CIS-FACTORIAL HepG2 Assay for Estrogen Response Element (ERE) (AID 2282940); conditions: HepG2 ERE cis-reporter, Attagene RNA transcript; actives raise or lower the signal
Summary of the method: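 After 24 h compound treatment, RNA from transfected HepG2 cells was reverse-transcribed, reporter cDNA PCR-amplified, FAM-labelled, HpaI-cut and resolved by capillary electrophoresis. ERE-driven cis reporter transcripts reflect endogenous factors; gain or loss scored against DMSO.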

[6] = ATG_Ets_CIS: Attagene CIS-FACTORIAL HepG2 Assay for human Erythroblast Transformation Specific (ETS) (AID 2282941); conditions: HepG2 ETS cis-reporter transcription, actives raise or lower the signal
Summary of the method: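 Bidirectional fit versus DMSO of reporter mRNA signal, detected by RT-PCR and capillary electrophoresis in HepG2 cells transiently transfected with cis-element reporters and dosed 24 h.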

[7] = target: Hepatocyte nuclear factor 3-beta (Homo sapiens) (UniProt Q9Y261); assay: ATG_FoxA2_CIS: Attagene CIS-FACTORIAL HepG2 Assay for human Forkhead box A2 (FOXA2) (AID 2282942); conditions: HepG2 cis-reporter transcription factor activity, 24 h; actives raise or lower the signal
Hepatocyte nuclear factor 3-beta (Homo sapiens), sequence (Q9Y261 whole entry, looked up): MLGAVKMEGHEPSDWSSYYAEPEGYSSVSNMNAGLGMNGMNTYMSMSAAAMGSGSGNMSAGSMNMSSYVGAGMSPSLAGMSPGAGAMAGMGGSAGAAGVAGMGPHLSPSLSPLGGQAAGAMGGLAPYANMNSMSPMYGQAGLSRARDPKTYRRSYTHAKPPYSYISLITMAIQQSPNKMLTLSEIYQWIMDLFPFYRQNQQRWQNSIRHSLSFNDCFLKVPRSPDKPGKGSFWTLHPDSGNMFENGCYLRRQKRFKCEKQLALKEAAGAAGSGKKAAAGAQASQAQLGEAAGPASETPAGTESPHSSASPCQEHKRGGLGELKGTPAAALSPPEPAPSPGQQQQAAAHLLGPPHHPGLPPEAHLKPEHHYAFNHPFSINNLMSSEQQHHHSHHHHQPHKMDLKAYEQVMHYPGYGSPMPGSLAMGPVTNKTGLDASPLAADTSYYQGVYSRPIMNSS
Summary of the method: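 24 h dosing of HepG2 bearing cis-reporter constructs; mRNA readout by RT-PCR/CE fluorescence; bidirectional fit, DMSO baseline.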

[8] = ATG_GATA_CIS: Attagene CIS-FACTORIAL HepG2 Assay for human GATA Binding Protein (AID 2282944); conditions: HepG2 GATA cis-element reporter, Attagene multiplex mRNA; actives raise or lower the signal
Summary of the method: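 Reporter transcripts from a GATA cis-regulated unit, among multiplexed reporters in transfected HepG2 cells, were measured by RT-PCR with capillary electrophoresis after 24 h dosing. Induction or loss scored relative to DMSO.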

[9] = ATG_GLI_CIS: Attagene CIS-FACTORIAL HepG2 Assay for human Zinc Finger Protein GLI1 (AID 2282945); conditions: HepG2, Attagene cis-factorial reporter mRNA, GLI element; actives raise or lower the signal
Summary of the method: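 HepG2 cells transiently transfected with cis-promoter multiplexed reporter units report endogenous transcription factor activity. After 24 h chemical exposure, reporter mRNA was quantified by RT-PCR, 6-FAM labelling, HpaI digestion and capillary electrophoresis, with bidirectional fitting against DMSO.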

[10] = ATG_ISRE_CIS: Attagene CIS-FACTORIAL HepG2 Assay for human Interferon Regulatory Factor 1 (IRF1) binding to an Interferon-Stimulated Response Element (ISRE) (AID 2282948); conditions: HepG2 ISRE cis-reporter (Attagene), mRNA transcription readout; actives raise or lower the signal
Summary of the method: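 Uses HepG2 liver cells transfected with cis-regulated reporters and measures mRNA 24 h post-dosing through RT-PCR, primer-extension labelling and capillary electrophoresis, with DMSO as negative control.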

[11] = ATG_M_32_CIS: Attagene CIS-FACTORIAL HepG2 Assay for M32 Transcription Factor (Internal Marker) (AID 2282949); conditions: HepG2 Attagene cis-factorial M32 reporter, mRNA; actives raise or lower the signal;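 note: background control marker of the multiplexed CIS panel rather than a real target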
Summary of the method: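 Using DMSO as baseline, bidirectional curve fits were applied to reporter mRNA signals. These came from transiently transfected HepG2 cells exposed for 24 h, with RNA analysed by RT-PCR, FAM primer extension, HpaI digestion and CE.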

[12] = ATG_M_06_CIS: Attagene CIS-FACTORIAL HepG2 Assay for M06 Transcription Factor (Internal Marker) (AID 2282950); conditions: HepG2 Attagene CIS-FACTORIAL M06 internal marker reporter; actives raise or lower the signal
Summary of the method: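 Serves as a background control readout. Transfected HepG2 exposed to compounds for 24 h, then reporter transcripts quantified by fluorescent RT-PCR and capillary electrophoresis. Both directions fitted against DMSO baseline.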

[13] = target: Hypoxia-inducible factor 1-alpha (Homo sapiens) (UniProt Q16665); assay: ATG_HIF1a_CIS: Attagene CIS-FACTORIAL HepG2 Assay for human Hypoxia Inducible Factor 1 (HIF1A) (AID 2282951); conditions: HepG2 Attagene cis-factorial HIF1a reporter transcription; actives raise or lower the signal
Hypoxia-inducible factor 1-alpha (Homo sapiens), sequence (Q16665 whole entry, looked up): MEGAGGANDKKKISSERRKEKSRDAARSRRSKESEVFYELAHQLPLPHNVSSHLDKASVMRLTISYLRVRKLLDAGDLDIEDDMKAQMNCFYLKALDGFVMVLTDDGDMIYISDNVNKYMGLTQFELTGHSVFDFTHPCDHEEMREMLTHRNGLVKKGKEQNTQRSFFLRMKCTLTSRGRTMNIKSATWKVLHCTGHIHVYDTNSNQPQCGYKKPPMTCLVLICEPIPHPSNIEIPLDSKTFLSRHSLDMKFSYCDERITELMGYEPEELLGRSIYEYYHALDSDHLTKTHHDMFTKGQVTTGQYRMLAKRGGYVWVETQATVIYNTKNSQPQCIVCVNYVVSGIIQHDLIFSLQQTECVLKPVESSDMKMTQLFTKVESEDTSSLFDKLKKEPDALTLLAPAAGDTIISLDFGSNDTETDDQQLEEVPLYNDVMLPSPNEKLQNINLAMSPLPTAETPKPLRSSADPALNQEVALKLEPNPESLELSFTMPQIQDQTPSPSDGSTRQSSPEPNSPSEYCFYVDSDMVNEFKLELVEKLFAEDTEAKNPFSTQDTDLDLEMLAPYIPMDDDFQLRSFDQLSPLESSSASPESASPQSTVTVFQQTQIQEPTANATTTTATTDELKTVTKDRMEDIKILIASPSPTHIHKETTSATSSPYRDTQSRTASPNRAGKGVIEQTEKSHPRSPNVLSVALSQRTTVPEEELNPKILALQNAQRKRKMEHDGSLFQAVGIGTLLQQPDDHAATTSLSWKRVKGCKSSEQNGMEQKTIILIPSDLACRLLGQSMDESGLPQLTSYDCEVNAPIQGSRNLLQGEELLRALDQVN
Summary of the method: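 After 24 h chemical exposure of reporter-transfected HepG2 cells, reporter cDNA was PCR-amplified, labelled by 6-FAM primer extension (2 min 95 C, 20 s 68 C, 10 min 72 C), HpaI-cut (2 h, 37 C) and analysed by CE.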

[14] = target: Hepatocyte nuclear factor 6 (Homo sapiens) (UniProt Q9UBC0); assay: ATG_HNF6_CIS: Attagene CIS-FACTORIAL HepG2 Assay for human Hepatocyte Nuclear Factor 6 (HNF6) (AID 2282952); conditions: HepG2 Attagene cis-factorial HNF6 reporter transcription; actives raise or lower the signal
Hepatocyte nuclear factor 6 (Homo sapiens), sequence (Q9UBC0 whole entry, looked up, the tested form may be a part): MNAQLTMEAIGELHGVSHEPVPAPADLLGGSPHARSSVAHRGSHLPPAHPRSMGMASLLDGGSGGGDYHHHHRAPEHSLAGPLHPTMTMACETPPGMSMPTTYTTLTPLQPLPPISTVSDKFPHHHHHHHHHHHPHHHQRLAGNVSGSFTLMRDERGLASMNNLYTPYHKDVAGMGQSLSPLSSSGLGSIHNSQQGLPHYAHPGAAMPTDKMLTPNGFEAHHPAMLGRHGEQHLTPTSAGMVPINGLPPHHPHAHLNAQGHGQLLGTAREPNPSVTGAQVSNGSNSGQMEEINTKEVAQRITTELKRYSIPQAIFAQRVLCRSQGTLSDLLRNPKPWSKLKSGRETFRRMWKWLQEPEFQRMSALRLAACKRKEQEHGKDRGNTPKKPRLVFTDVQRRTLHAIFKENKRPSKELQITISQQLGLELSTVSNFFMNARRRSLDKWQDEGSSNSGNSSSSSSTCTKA
Summary of the method: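 Twenty-four-hour chemical treatment of reporter-transfected HepG2 cells precedes RNA isolation, DNase-treated reverse transcription and PCR of reporter sequences. Labelled fragments are sized by capillary electrophoresis and fitted bidirectionally versus DMSO.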

[15] = target: Heat shock factor protein 1 (Homo sapiens) (UniProt Q00613); assay: ATG_HSE_CIS: Attagene CIS-FACTORIAL HepG2 Assay for human Heat Shock Transcription Factor 1 (HSE) (AID 2282953); conditions: HepG2 HSE cis-reporter, Attagene RNA transcription; actives raise or lower the signal
Heat shock factor protein 1 (Homo sapiens), sequence (Q00613 whole entry, looked up): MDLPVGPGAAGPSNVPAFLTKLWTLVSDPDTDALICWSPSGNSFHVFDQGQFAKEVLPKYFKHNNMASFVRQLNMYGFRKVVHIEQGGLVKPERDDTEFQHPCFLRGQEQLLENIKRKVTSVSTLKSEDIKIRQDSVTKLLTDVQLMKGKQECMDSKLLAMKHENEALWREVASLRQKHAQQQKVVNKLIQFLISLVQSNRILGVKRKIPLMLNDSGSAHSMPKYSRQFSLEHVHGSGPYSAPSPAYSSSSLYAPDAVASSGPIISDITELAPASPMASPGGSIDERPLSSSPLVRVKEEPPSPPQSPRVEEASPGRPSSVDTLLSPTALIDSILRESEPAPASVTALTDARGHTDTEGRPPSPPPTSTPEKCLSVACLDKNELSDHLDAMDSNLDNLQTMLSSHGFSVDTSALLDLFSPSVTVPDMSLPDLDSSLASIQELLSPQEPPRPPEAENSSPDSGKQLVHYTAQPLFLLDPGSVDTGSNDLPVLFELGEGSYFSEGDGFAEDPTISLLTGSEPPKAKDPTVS
Summary of the method: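 Endogenous transcription factor activity in transiently transfected HepG2, read as reporter mRNA by RT-PCR with fluorescent capillary electrophoresis after 24 h. Gain or loss of signal fitted versus DMSO baseline.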

[16] = ATG_MRE_CIS: Attagene CIS-FACTORIAL HepG2 Assay for human Metal Responsive Element (MRE) (AID 2282954); conditions: HepG2 MRE cis-reporter transcription, Attagene multiplex; actives raise or lower the signal
Summary of the method: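 Readout: capillary electrophoresis of 6-FAM-labelled, HpaI-digested RT-PCR reporter products. System: HepG2 cells carrying transient multiplexed cis reporters, dosed 24 h. Analysis: bidirectional fit, DMSO baseline.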

[17] = ATG_FoxO_CIS: Attagene CIS-FACTORIAL HepG2 Assay for human Forkhead box O (FoxO) (AID 2282943); conditions: HepG2 Attagene cis-reporter, FoxO element, mRNA; actives raise or lower the signal
Summary of the method: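 HepG2 cells transiently transfected with cis-promoter-driven multiple reporter transcription units; 24 h after chemical dosing, reporter mRNA quantified by RT-PCR, fluorescent primer extension, HpaI digestion and capillary electrophoresis. Bidirectional fitting versus DMSO baseline.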

[18] = target: Bile acid receptor (Homo sapiens) (UniProt Q96RI1); assay: ATG_IR1_CIS: Attagene CIS-FACTORIAL HepG2 Assay for human Nuclear Receptor Subfamily 1 Group H Member 4 (NR1H4), IR1 submotif (AID 2282946); conditions: IR1 reporter transcription, actives raise or lower the signal
Bile acid receptor (Homo sapiens), sequence (Q96RI1 whole entry, looked up): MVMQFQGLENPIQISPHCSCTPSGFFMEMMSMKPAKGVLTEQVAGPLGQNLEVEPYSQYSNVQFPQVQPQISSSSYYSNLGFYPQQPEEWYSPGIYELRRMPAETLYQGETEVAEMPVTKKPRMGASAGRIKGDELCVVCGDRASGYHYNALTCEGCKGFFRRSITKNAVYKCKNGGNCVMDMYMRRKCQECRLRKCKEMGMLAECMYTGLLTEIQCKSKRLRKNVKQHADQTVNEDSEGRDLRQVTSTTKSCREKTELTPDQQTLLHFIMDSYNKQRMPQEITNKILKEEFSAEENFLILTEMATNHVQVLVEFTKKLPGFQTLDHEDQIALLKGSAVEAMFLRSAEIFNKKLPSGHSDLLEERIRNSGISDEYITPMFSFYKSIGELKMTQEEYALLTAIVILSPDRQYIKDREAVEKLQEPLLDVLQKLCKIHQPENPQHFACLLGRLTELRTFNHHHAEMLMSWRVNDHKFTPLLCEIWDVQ
Summary of the method: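 Readout: reporter transcript levels by RT-PCR with fluorescent capillary electrophoresis, from HepG2 cells transiently transfected with multiplexed cis-regulated reporters and dosed 24 h. Gain- or loss-of-signal fitted versus DMSO negative control.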

[19] = ATG_GRE_CIS: Attagene CIS-FACTORIAL HepG2 Assay for human Glucocorticoid Response Elements (GRE) (AID 2282947); conditions: HepG2 GRE cis-reporter, Attagene multiplex mRNA; actives raise or lower the signal
Summary of the method: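 HepG2, transient cis-reporter transfection, 24 h. Reporter mRNA: RT-PCR then CE, fluorescence. Fit both directions vs DMSO.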

[20] = ATG_M_61_CIS: Attagene CIS-FACTORIAL HepG2 Assay for M61 Transcription Factor (Internal Marker) (AID 2282937); conditions: HepG2 Attagene CIS-FACTORIAL M61 internal marker reporter; actives raise or lower the signal
Summary of the method: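 Transfect HepG2 with MRTUs; dose 24 h; isolate RNA; reverse-transcribe with DNase I treatment; PCR-amplify, FAM-label and cut with HpaI for 2 h at 37 C; resolve by CE. Bidirectional fitting against DMSO.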

Measured: AC50

CC(=O)OCc1ccccc1
inactive: [1] | [2] | [3] | [4] | [5] | [6] | [7] | [8] | [9] | [10] | [11] | [12] | [13] | [14] | [15] | [16]

CC(CC=O)CC(C)(C)C (configuration not stated)
inactive: [1] | [2] | [3] | [4] | [5] | [6] | [7] | [17] | [8] | [18] | [10] | [11] | [12] | [13] | [14] | [15]

CCC[Si](OC)(OC)OC
inactive: [1] | [2] | [3] | [4] | [5] | [6] | [7] | [17] | [8] | [9] | [18] | [19] | [10] | [11] | [12] | [13] | [14] | [15]

CC1(C)CC(O)CC(C)(C)N1[O]
inactive: [1] | [2] | [3] | [4] | [5] | [6] | [7] | [17] | [8] | [9] | [10] | [11] | [12] | [13] | [14] | [15] | [16]
active: [18] 27.7 µM

Cc1ccc([N+](=O)[O-])cc1N
inactive: [1] | [2] | [3] | [4] | [5] | [6] | [7] | [17] | [8] | [9] | [18] | [10] | [11] | [12] | [13] | [14] | [15] | [16]

O=C1CCCCCCCCCCCN1
inactive: [1] | [2] | [20] | [4] | [5] | [6] | [7] | [8] | [9] | [19] | [10] | [11] | [12] | [13] | [14] | [15] | [16]

CC1(C)CCC[C@]2(C)[C@H]3CC(=O)O[C@]3(C)CC[C@@H]12
inactive: [1] | [2] | [3] | [4] | [5] | [6] | [7] | [17] | [8] | [9] | [18] | [19] | [10] | [11] | [12] | [13] | [14] | [15] | [16]
